Assay results taken from PubChem BioAssay.
Values without a mark were called inactive. The source made the active and inactive calls. No stated cut-off is given here; in the data, active means fold change permeability below about 0.7 or above about 1.3; inactive means in between. Residues, ends and D or L forms follow the SMILES beside them. *: point of attachment. Cbz = O=C(OCc1ccccc1)*

Experiment: modulators of brain endothelial barrier permeability, primary screen, cell-based, FITC-avidin fluorescence, HTS (AID 1963498); further: test concentration not given here
Details: actives lie on both sides

| SMILES | fold change permeability |
| --- | --- |
| CCCC1O[C@@H]2C[C@H]3[C@@H]4CCC5=CC(=O)C=C[C@]5(C)[C@H]4[C@@H](O)C[C@]3(C)[C@]2(C(=O)CO)O1 (stereo partly specified) | 1.1 |
| CCN(CC)CCn1c(=O)c(Cc2ccc(OC)cc2)nc2ccccc21 | 0.7 (active) |
| CNC1(C)C2CCC(C2)C1(C)C (stereo unspecified) | 0.8 |
| Cc1ccc2c(c1CCC(=O)O)CC[C@@H](NS(=O)(=O)c1ccc(Cl)cc1)C2 | 0.8 |
| O=C1NCN(c2ccccc2)C12CCN(CCCC(c1ccc(F)cc1)c1ccc(F)cc1)CC2 | 1.2 |
| O=c1[nH]ccc2c(O)cccc12 | 2.2 (active) |
| CC[C@@]1(O)C(=O)OCc2c1cc1n(c2=O)Cc2cc3c(CN(C)C)c(O)ccc3nc2-1 | 1 |
| CNC(=O)c1c(F)cccc1Nc1nc(Nc2cc3c(cc2OC)CCN3C(=O)CN(C)C)nc2[nH]ccc12 | 1.6 (active) |
| COC(=O)C1=C(C)NC(C)=C(C(=O)OC(C)(C)CN(C)CCC(c2ccccc2)c2ccccc2)C1c1cccc([N+](=O)[O-])c1 (stereo unspecified) | 1.1 |
| C=CCN1CCc2c(cc(O)c(O)c2Cl)C(c2ccccc2)C1 (stereo unspecified) | 1 |
| CC[C@H](NC(=O)c1c(O)c(-c2ccccc2)nc2ccccc12)c1ccccc1 | 1.1 |
| CC(C)c1ccc2oc3nc(N)c(C(=O)O)cc3c(=O)c2c1 | 1 |
| C[N+](C)(C)CCO | 1 |
| CN(C)c1nc(N)c(C(=O)N=C(N)N)nc1Cl | 1 |
| CN=c1nc(-c2ccccc2)n(-c2ccccc2)s1 | 2.1 (active) |
| O=C(O)CN(CCN(CC(=O)O)CC(=O)O)CCN(CC(=O)O)CC(=O)O | 1 |
| C[N+](C)(C)CCOC(=O)CCC(=O)OCC[N+](C)(C)C | 0.9 |
| CCN(CC)CCNC(=O)c1ccc(NC(C)=O)cc1 | 1.1 |
| CC(C)(C=O)Cc1cc(C(C)(C)C)c(O)c(C(C)(C)C)c1 | 1.2 |
| C#CC(N)CCC(=O)O (stereo unspecified) | 1.1 |
| CC(C)C(=O)Nc1ccc([N+](=O)[O-])c(C(F)(F)F)c1 | 1.2 |
| CC(C)[C@H](NC(=O)OCc1ccccc1)C(=O)N[C@H](C=O)Cc1ccccc1 (Cbz-Val-Phe-aldehyde) | 1.4 (active) |
| CCCCS(=N)(=O)CC[C@H](N)C(=O)O (stereo partly specified) | 0.9 |
| O=P(O)(O)C(Cl)(Cl)P(=O)(O)O | 1.1 |

| SMILES | fold change permeability |
| --- | --- |
| Cn1cnc([N+](=O)[O-])c1Sc1ncnc2nc[nH]c12 | 1.1 |
| O=C(O)/C=C1\CCCc2ccccc2C1O (stereo unspecified) | 0.8 |
| CCN(Cc1ccncc1)C(=O)C(CO)c1ccccc1 (stereo unspecified) | 1.6 (active) |
| O=Nc1c(-c2c(O)[nH]c3cc(Br)ccc23)[nH]c2ccccc12 | 1.2 |
| NC/C=C/C(=O)O | 0.8 |
| CCOC(=O)C1=C[C@]2(CC)CCCN3CCc4c(n1c1ccccc41)[C@@H]32 | 1.8 (active) |
| CCCCn1c(-c2ccccc2)nc(-c2ccccc2)c1CN(Cc1ccc2c(c1)OCO2)Cc1ccc2c(c1)OCO2 | 1.3 (active) |
| CN1CCN(C(=O)c2ccc(-n3nc(-c4ccc(C(=O)O)cc4)cc3-c3cc(C(C)(C)C)cc(C(C)(C)C)c3)cc2)CC1 | 1 |
| Clc1ccc(N2CCN(Cc3c[nH]c4ncccc34)CC2)cc1 | 1.4 (active) |
| Nc1ccn([C@H]2CC[C@@H](CO)O2)c(=O)n1 | 1 |
| O=C(O)Cn1c(C(=O)Nc2nc(-c3ccccc3Cl)cs2)cc2ccccc21 | 1.3 (active) |
| N[C@@H](Cc1c[nH]c2ccccc12)C(=O)O | 1.3 (active) |
| CC(=O)O[C@H]1C[C@@]2(C)[C@@H](C[C@@H](O)[C@H]3[C@@]4(C)CC[C@@H](O)[C@@H](C)[C@@H]4CC[C@@]32C)/C1=C(\CCC=C(C)C)C(=O)O | 1 |
| O=[N+]([O-])c1cccc2cn[nH]c12 | 1 |
| COC1=C(OC)C(=O)c2ccccc2C1=O | 1.4 (active) |
| CCCc1c(OCCCOc2ccc(OCC(=O)O)cc2)ccc(C(C)=O)c1O | 1.3 (active) |
| CC(=O)Nc1ccc(C(=O)Nc2ccc(F)cc2N)cc1 | 0.8 |
| O=C(O)C1CCCNC1 (stereo unspecified) | 1.3 (active) |
| Nc1nc2c(c(=O)[nH]1)C[C@@H](CCc1ccc(C(=O)N[C@@H](CCC(=O)O)C(=O)O)cc1)CN2 | 0.9 |
| CC1(C)CCC=[N+]1[O-] | 0.9 |
| Cc1cn([C@H]2C=C[C@@H](CO)O2)c(=O)[nH]c1=O | 1.2 |
| COc1ccc2cccc(CCNC(C)=O)c2c1 | 0.8 |
| CC(C)(O)[C@@H]1CC[C@](C)([C@H]2[C@@H](O)C[C@@]3(C)[C@@H]4C[C@H](O)[C@H]5C(C)(C)[C@@H](O)CC[C@@]56C[C@@]46CC[C@]23C)O1 | 1 |
| NS(=O)(=O)c1cc2c(cc1Cl)NC(C1CC3C=CC1C3)NS2(=O)=O (stereo unspecified) | 1.3 (active) |

| SMILES | fold change permeability |
| --- | --- |
| N[C@@H](CC(=O)O)C(=O)O | 1 |
| COc1cc2c(cc1O)[C@@H](Cc1ccc(O)c(Oc3ccc(C[C@@H]4c5cc(OC)c(OC)cc5CCN4C)cc3)c1)N(C)CC2 | 1.6 (active) |
| c1ccc2c(c1)CCC[C@H]2Nc1nc2ccccc2[nH]1 | 1.3 (active) |
| Cc1nc(N=Nc2ccc(C(=O)O)cc2)c(COP(=O)(O)O)c(C=O)c1O | 0.7 (active) |
| NNC(=O)CSc1nc2scc(-c3ccccc3)c2c(=O)n1-c1ccccc1 | 1.2 |
| COc1ccc(-c2csc(NC(=O)[C@H]3CCCCN3S(=O)(=O)c3ccc(C)cc3)n2)cc1 | 0.9 |
| Nc1ccc2c3c(cccc13)C(=O)NC2=O | 2.8 (active) |
| NCCCNCCCCNCCCN | 1.6 (active) |
| Cc1cc(N2C[C@@H](C)N[C@@H](C)C2)ncc1-c1ccc(-c2nc3c(ccn3C)c(=O)[nH]2)cc1 | 1.3 (active) |
| Cc1nc(C(=O)N2CCC[C@H]2Cc2nnc(-c3ccccc3)o2)c(-c2ccccc2F)s1 | 1 |
| Cc1ccccc1N1C(=O)c2cc(S(N)(=O)=O)c(Cl)cc2NC1C (stereo unspecified) | 0.8 |
| O=C(C1CCCCC1)N1CC(=O)N2CCc3ccccc3C2C1 (stereo unspecified) | 1.2 |
| C[C@@H](c1nc(-c2ccc(C#N)cc2)cs1)[C@](O)(Cn1cncn1)c1cc(F)ccc1F | 1.2 |
| CC(CCc1ccc(O)cc1)NCCc1ccc(O)c(O)c1 (stereo unspecified) | 1.2 |
| c1cnc2c(c1)ccc1cccnc12 | 1.2 |
| O=C(O)c1cc2cc(F)ccc2[nH]1 | 1.2 |
| O=C1c2ccccc2-c2n[nH]c3cccc1c23 | 1.5 (active) |
| COc1ccc(-c2cc(=O)c3c(O)c(OC)c(OC)cc3o2)cc1O | 1.6 (active) |
| CN1CCN(C2=Nc3cc(Cl)ccc3Nc3ccccc32)CC1 | 1.2 |
| Cn1c(=O)[nH]c2ncn(C)c2c1=O | 1.1 |
| Cc1nc(Nc2cnn(C3CCNCC3)c2)nc2c1N(C)C(=O)c1cc3ccccc3cc1N2C | 1 |
| C=C1C[C@@]23CC[C@H]4[C@@](C)(CCC[C@@]4(C)C(=O)O[C@@H]4O[C@H](CO)[C@@H](O)[C@H](O)[C@H]4O)[C@@H]2CC[C@]1(O[C@@H]1O[C@H](CO)[C@@H](O)[C@H](O)[C@H]1O[C@@H]1O[C@H](CO)[C@@H](O)[C@H](O)[C@H]1O)C3 | 1.7 (active) |
| O=C(NCCc1nccs1)c1cnc2c(SSc3cccc4cc(C(=O)NCCc5nccs5)cnc34)cccc2c1 | 0.7 (active) |
| N=C1CCCN1Cc1[nH]c(=O)[nH]c(=O)c1Cl | 1.6 (active) |

| SMILES | fold change permeability |
| --- | --- |
| COc1ccc2c(c1)CC[C@@H]1[C@@H]2CC[C@]2(C)[C@@H](NCCCCCCN3C(=O)CCC3=O)CC[C@@H]12 | 2.2 (active) |
| COc1ccc(Br)cc1S(=O)(=O)NC(=O)/C=C/c1ccccc1Cc1ccc2ccccc2c1 | 1.1 |
| CC(C)N1CCN(S(=O)(=O)c2ccc(NC(=O)c3ccc(C(F)(F)F)cc3[N+](=O)[O-])cc2)CC1 | 1.4 (active) |
| O=C(Nc1ccccc1C(=O)NC1CCCCNC1=O)c1cc2ccccc2s1 (stereo unspecified) | 1.9 (active) |
| NC(=NCc1ccccc1)NC(=O)c1nc(Cl)c(N)nc1N | 1 |
| O=C(O)/C=C/c1cnc[nH]1 | 1.4 (active) |
| O=C1N(c2ccccc2)c2ccccc2C1(Cc1ccncc1)Cc1ccncc1 | 0.9 |
| CC(C)(C)c1ccc(C(=O)Nc2ccc(Nc3ccccc3)cc2)cc1 | 1 |
| Cc1ccc(N(CC2=NCCN2)c2cccc(O)c2)cc1 | 1.1 |
| CC1(C)CCC(NC(=O)[C@@H](N)CCC(=O)O)CC1 | 0.9 |
| CCOC(=O)C(C)(C)Oc1ccc(Cl)cc1 | 0.9 |
| Cc1cccc(-c2[nH]c(Cc3cccc(C(N)=O)c3)nc2-c2ccc3nccnc3c2)n1 | 0.9 |
| O=c1cc(-c2ccccc2)oc2c(O)c(O)ccc12 | 1.5 (active) |
| O=C(Nc1ccc(Oc2ccc(Cl)cn2)c(Cl)c1)c1ccccn1 | 1.5 (active) |
| OC[C@H]1NC[C@@H](O)[C@@H]1O | 1 |
| NCC(O)C1CCCCCCC1 (stereo unspecified) | 1 |
| COc1ccc(-n2c(SCc3nc(-c4ccc(C)cc4)no3)nnc2-c2ccncc2)cc1 | 0.8 |
| COc1ccc(CCn2nnnc2C2(c3ccc(C)cc3)CC2)cc1 | 1.6 (active) |
| NNCCc1ccccc1 | 1.1 |
| S=C(S)N1CCCC1 | 1 |
| NCCCCCCCCCCN | 0.9 |
| CC(C)Cn1c(=O)n(C)c(=O)c2[nH]cnc21 | 0.7 (active) |
| O=C(O)C1(C(=O)O)CCC1.[NH2-].[NH2-].[Pt+2] | 0.8 |
| CC(=O)O[C@H]1CC[C@@]2(C)C(=CC[C@@H]3[C@@H]2CC[C@]2(C)C(c4cccnc4)=CC[C@@H]32)C1 | 1.8 (active) |
